Test results from the supplement of paper PMC11417369.
± gives the standard deviation of the averaged measurements. In all, about 25,000 sequences were measured (“ln(normalized median fluorescence intensity)”: median about 7.9, highest 2% from about 11 on). Shown is part of a subset that was picked to be rich in the highest values.

These sequences were tested on PfAP2-I AP2 domain 3 (GST-tagged) (assay: gcPBM binding intensity (ln(normalized median fluorescence intensity)); higher = stronger DNA binding).
How it was run: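 GST-fused DNA-binding domains of P. falciparum, expressed in E. coli, were applied at about 25 μg on average for 1 h to an Agilent 4 × 180k array of primer-extended double-stranded 36-bp intergenic genomic probes and negative controls. Binding intensity is the highest Masliner-normalised natural-log median intensity across replicate spots of either probe orientation, measured with Alexa488 anti-GST antibody and a 488 nm scan.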
With “TTGTATGCTTCCCGACTACATTATGCCATAAATGTA [TGCATGCA_negctrl_site136]” the “gcPBM binding intensity (ln)” value was 7.92 ± 0.49.
For ATATATATATATATAGTGCAAATATCTTCTTTATAA, the “gcPBM binding intensity (ln)” value was 10.4 ± 0.26.
For “TTTCACCATATAAACGTGCACACTACAAAAATATAT [CACACA_site2547]”, the “gcPBM binding intensity (ln)” value was 11.1 ± 0.35.
For “AAATAATACATTCGTACTACACATATATATTAAATA [XGTACX_site7806]”, the “gcPBM binding intensity (ln)” value was 7.84 ± 0.41.
“CGGACATACTAACGGACACACGTAAGAAAAAAAAAG [CACACA_site4504]” was tested, and the “gcPBM binding intensity (ln)” value was 7.79 ± 0.58.
For “AACTATTTTATTATATGTACTTACGAATTTATAAAA [XGTACX_site5262]”, the “gcPBM binding intensity (ln)” value was 7.87 ± 0.35.
For “AAAATTAAAAATAACACACACATATATATATTTATA [CACACA_site2776]”, the “gcPBM binding intensity (ln)” value was 7.66 ± 0.34.
With “GTGAAATATGCAAACACACACGAGAAAAATGTATAT [CACACA_site7488]” the “gcPBM binding intensity (ln)” value was 8.19 ± 0.91.
In the case of AAAGAATTATATAAGGTGCACGAATGTTTCTTTAAT, the “gcPBM binding intensity (ln)” value is reported as 10.96 ± 0.035.
In the case of “ATTAGCAACATTGATAAATATAAACACACGAAAACA [TGCATGCA_negctrl_site97]”, the “gcPBM binding intensity (ln)” value is reported as 8.09 ± 0.68.
With “TTGCCCCAGGAGTTCACACACATAATAGATTGTCAC [CACACA_site726]” the “gcPBM binding intensity (ln)” value was 7.79 ± 0.61.
For “AAATGTGCATTATGTTGTACAGTCGAAATTTTTTTT [XGTACX_site3812]”, the “gcPBM binding intensity (ln)” value was 11.1 ± 0.62.
With “TAAAACACTCATGGCACACATAAAACATTTTTATGA [CACACA_site3574]” the “gcPBM binding intensity (ln)” value was 8.18 ± 0.24.
For TATATATATATATATGTGCACATATATATGATATTA, the “gcPBM binding intensity (ln)” value was 9.79 ± 0.28.
“TATTTATGCACGCGTGCACACACATATGAAAAAAGG [CACACA_site9090]” was tested, and the “gcPBM binding intensity (ln)” value was 11.1 ± 0.59.
“TATGAAAAAATATATACACACATAATAAAGGTATAT [CACACA_site3737]” was tested, and the “gcPBM binding intensity (ln)” value was 7.73 ± 0.59.
For “ATATATATATATATTTGTACATAATATATATATGCA [XGTACX_site1795]”, the “gcPBM binding intensity (ln)” value was 9.28 ± 0.48.
In the case of ATTTTTAATGGATAAGTGCATAATATTATGATGCAA, the “gcPBM binding intensity (ln)” value is reported as 10.9 ± 0.64.
With “CCAGGAAAAATTTATTGTACATATATTTTTATGCTC [XGTACX_site7154]” the “gcPBM binding intensity (ln)” value was 7.68 ± 0.53.
“GTATTATATATATAGGTGCATATATATATATAAATA [GTGCAC_site9787]” was tested, and the “gcPBM binding intensity (ln)” value was 10.6 ± 0.33.
For “TTTCACATATATATGGTGCATATTTTATGTGTAAAT [GTGCAC_site9937]”, the “gcPBM binding intensity (ln)” value was 9.95 ± 0.52.
In the case of TTTATAAAGGGAAAGGTGCAAAAGGTGAAAGTTTTA, the “gcPBM binding intensity (ln)” value is reported as 10.9 ± 0.44.
For “TATTTTTCCATAAAAATTTATATAGAAACAAATAAT [GTGCAC_negctrl_site103]”, the “gcPBM binding intensity (ln)” value was 7.75 ± 0.46.
For “TAAAAAAAAAAGTATACACACTTCTTAATGTCAACA [CACACA_site4818]”, the “gcPBM binding intensity (ln)” value was 7.36 ± 0.46.
With “TATTCGTGCAATAATAGTACACTTATAAATTATTCA [XGTACX_site8993]” the “gcPBM binding intensity (ln)” value was 11.2 ± 0.66.
“TATCCCTTAGAATACACACCCATATGAGGGTGAACT [CACACA_site5610]” was tested, and the “gcPBM binding intensity (ln)” value was 7.76 ± 0.26.
For TCAATTTGGAACGGTATGCACTAATTTTATATTTTT, the “gcPBM binding intensity (ln)” value was 9.02 ± 0.19.
For “ATTATATACAAATAAAGTACATAAACAAATTCAGAA [XGTACX_site1187]”, the “gcPBM binding intensity (ln)” value was 7.77 ± 0.47.
With “ATAGAACTATATTGCACACATAATATATATATATAT [CACACA_site3189]” the “gcPBM binding intensity (ln)” value was 10.5 ± 0.52.
In the case of “TTCAAAATAAAAAATTCACACACATATATATATATA [CACACA_site8653]”, the “gcPBM binding intensity (ln)” value is reported as 9.28 ± 0.39.
“ATAAAGGAATTTTATACACACAACATATATATATAT [CACACA_site2861]” was tested, and the “gcPBM binding intensity (ln)” value was 9.45 ± 0.6.
For “AAATTATTATCGTTAATATGTATATATGTGCCAAGT [TGCATGCA_negctrl_site557]”, the “gcPBM binding intensity (ln)” value was 8.06 ± 0.44.
With “TTGCATTAATTTATGTGTACATATAAATTTTTATTT [XGTACX_site3060]” the “gcPBM binding intensity (ln)” value was 8.21 ± 0.15.
In the case of “TTTCTTTATTAAAATATTTTACATATATAATATACG [TGCATGCA_negctrl_site564]”, the “gcPBM binding intensity (ln)” value is reported as 7.92 ± 0.55.
For TAATAATTTTATAAAGTGCATAAAAATAAAAATTTT, the “gcPBM binding intensity (ln)” value was 10.6 ± 0.36.
In the case of “ATATTTTTTTTTTTCACACACATTTATATTGTATTA [CACACA_site5695]”, the “gcPBM binding intensity (ln)” value is reported as 8.01 ± 0.79.
“AATTAATAAGAAAGGTGTACAGAAAAAAAAAAATAT [XGTACX_site2106]” was tested, and the “gcPBM binding intensity (ln)” value was 8.46 ± 0.43.
In the case of “TGAATTTAGATATATACACACAAAAGTATATACAAT [CACACA_site2804]”, the “gcPBM binding intensity (ln)” value is reported as 7.53 ± 0.54.
“TTTTTATAAAATTTTATGAGCTCGGAAAAAATAAAC [GTGCAC_negctrl_site637]” was tested, and the “gcPBM binding intensity (ln)” value was 8.49 ± 0.48.
In the case of “TAAAAATATTTTCATTGTACATATATATAAATATAT [XGTACX_site1123]”, the “gcPBM binding intensity (ln)” value is reported as 7.59 ± 0.3.
With TAGTGATATAATTATGTGCACTTAATACAGGTCGAT the “gcPBM binding intensity (ln)” value was 10.9 ± 0.3.
“TGAAAAAAAAAATGCACACGCATACAGATAATATGT [CACACA_site4526]” was tested, and the “gcPBM binding intensity (ln)” value was 8.62 ± 0.51.
“AAAAAAAAATATATTGCACACCTCTCAATAAAAAAA [CACACA_site172]” was tested, and the “gcPBM binding intensity (ln)” value was 10.3 ± 0.43.
With “ATATATATATTTATAGTGCATTTATATTAAAATATC [GTGCAC_site9818]” the “gcPBM binding intensity (ln)” value was 10.54 ± 0.021.
For TATAAATTAAAATGTGTGCACTAAATTGAAATAGAA, the “gcPBM binding intensity (ln)” value was 11.5 ± 0.53.
With “AATATATGTTTAATTTCACACACAAATATACATTTT [CACACA_site9385]” the “gcPBM binding intensity (ln)” value was 7.69 ± 0.65.
With “ACATATATATATATATATATATATATATTACATTTA [CACACA_negctrl_site627]” the “gcPBM binding intensity (ln)” value was 8.54 ± 0.28.
In the case of TAATGCAACATTTATGTGCACATAAATATTTTTTAA, the “gcPBM binding intensity (ln)” value is reported as 9.815 ± 0.064.
With ATAGAAGGCAACTTGGTGCACAAAAAAAAAAATAAT the “gcPBM binding intensity (ln)” value was 11.6 ± 0.25.
“ATTTAATGTATTTTGCGTACGAATTATTTTATTTCA [XGTACX_site7331]” was tested, and the “gcPBM binding intensity (ln)” value was 7.93 ± 0.49.
AATAAATAGAAAGAGGTGCTACATTATATTATTTAT was tested, and the “gcPBM binding intensity (ln)” value was 8.73 ± 0.3.
In the case of “ATAGTTACACAATGGTGTACAAGTCAATATATTTCT [XGTACX_site4614]”, the “gcPBM binding intensity (ln)” value is reported as 7.95 ± 0.33.
With “AAAGAAATAAGGTGCACACATATACAGATATATATA [CACACA_site4399]” the “gcPBM binding intensity (ln)” value was 10.3 ± 0.4.
In the case of “AAATAAAATTATAATACATGCATACATACATATATA [TGCATGCA_site69]”, the “gcPBM binding intensity (ln)” value is reported as 7.9 ± 0.54.
“TTAAAAGTTATGGATACACACATATAAATATAGATT [CACACA_site7175]” was tested, and the “gcPBM binding intensity (ln)” value was 7.57 ± 0.42.
In the case of “AGGTGCAAAAATAAAACATGCAAAAATAAAAATGAA [TGCATGCA_site502]”, the “gcPBM binding intensity (ln)” value is reported as 10.9 ± 0.65.
“ATTATTATAGATATAACACACATAATTACATACTTA [CACACA_site6837]” was tested, and the “gcPBM binding intensity (ln)” value was 7.97 ± 0.14.
In the case of “AAATAAAATAATAAAACATGCAAAAATAATGATTTA [TGCATGCA_site415]”, the “gcPBM binding intensity (ln)” value is reported as 7.71 ± 0.76.
For “AATTTAATATAATGCACACATAAAACAAAAACAAAA [CACACA_site529]”, the “gcPBM binding intensity (ln)” value was 10.8 ± 0.72.
“TATTATTATTGTTGATGTACATTTAATATAATATAT [XGTACX_site4482]” was tested, and the “gcPBM binding intensity (ln)” value was 7.7 ± 0.38.
